Pf Dd2 inh – qHTS Primary assay for Inhibitors of Plasmodium falciparum Dd2 growth in vitro; P. falciparum Dd2 growth, SYBR Green, 72 h; 120,000 compounds, 4.3% hits; Potency, µM (top dose mostly 28.9 µM), inactives show top-dose activity, negative = inhibition, hits mostly inhibitors; active means well fitted inhibition curve with a large enough effect;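 further: plate controls were DMSO vehicle for no effect and reference drug for full effect; nearly all actives have a fitted effect of over 65% in size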
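Readout: SYBR Green fluorescence, 485 nm excitation, 535 nm emission, after ~16 h lysis at 37C. Before that, Dd2-infected red cells (2.5% hematocrit) grew 72 h with compound, 29 uM top final concentration.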
An asterisk follows results filed as active; i = inactive; [ ] = remark or other dose. The entries come from a sample that favours hits as a whole. Potency means the concentration at half of the fitted maximal effect.

SMILES	Pf Dd2 inh
NCc1cccc(-c2cccc(Cl)c2)c1	13µM*
c1ccc(COc2ccc(CN3CCN(C4CCNC4)CC3)cc2)cc1 (configuration not stated)	8.9µM*
CC(C)Oc1ccc(C(=O)N2CCC3(CC2)C(=O)N(C)c2ccccc23)cc1	8.9µM*
Cc1ccccc1-n1nc(-c2c(C)nc3scc(CC(=O)NC(C)C)n3c2=O)cc1C	-9%
COc1ccc(NC(=O)Cn2ccn3nc(-c4ccccc4)c(CO)c3c2=O)cc1OC	29%
COc1ccc(S(=O)(=O)c2c(O)c(C)cc(NC(=O)c3ccccc3)c2C(C)C)cc1	i
O=C(c1coc(CN2CCOCC2)c1)N1CCC2(CC1)[C@H](O)C[C@@H]2O	-11%
CCCc1noc(-c2ccn3c(CNC(=O)c4ccc(C)cc4C)nnc3c2)n1	-7%
CCc1nc(-c2c3n(c(=O)n(CC(=O)Nc4cccc(Cl)c4)c2=O)CCCCC3)no1	-4%
Cn1nccc1C(=O)N1CCCC(c2nc(-c3ccccc3)no2)CCNC(=O)CC1 (configuration not stated)	i
Cc1c(Cl)cccc1NC(=O)c1oc2ccc(S(=O)(=O)N3CCC4(CC3)OCCO4)cc2c1C	13µM*
COc1ccc(NC(=O)NCC2CCN(Cc3ccccc3F)CC2)c(OC)c1	11%
COCC1CCCN(Cc2nc(C(c3ccccc3)c3ccccc3)no2)C1 (configuration not stated)	11µM*
O=C(Nc1cnc(-c2cccc(Cl)c2)nc1)c1ccc(F)cc1Cl	i
COc1ccc(C(=O)N2CCc3nc(C)nc(-c4ccc(OC)cc4)c3C2)cc1	-9%
CS(=O)(=O)N1CCCC1C(=O)Nc1ccc(-c2cccc(F)c2)cc1 (configuration not stated)	-1%
CCCCN(CC)CCNC(=O)c1cc2c(=O)[nH]c3ccccc3c2n1C	i
CCOC(=O)C1(Cc2ccccc2C(F)(F)F)CCN(C(=O)c2ccc[n+]([O-])c2)CC1	-11%
CCCCOc1ccc(C(=O)Nc2sc3c(c2C(=O)OCC)CCCCC3)cc1	-17%
CC(C)c1cc(C(=O)N2C[C@@H](C)[C@](O)(C3CC3)C2)nc2ncnn12	-4%
Cc1ccc(/C=C/c2onc(C)c2S(=O)(=O)N2CCC(C(=O)N3CCC(N(C)C(C)C)CC3)CC2)cc1	10µM*
CCCN(CCC)CCCNC(=O)C1CCCN(S(=O)(=O)c2cccc3nsnc23)C1 (configuration not stated)	-19%
COC(=O)c1ccc2c(c1)N(Cc1cc(C)ccc1C)C(=O)c1ccccc1S2	i
CC(=O)N1CC(CO)C2(CCN(Cc3c[nH]c4ccccc34)CC2)C1 (configuration not stated)	46%
COCC1CN(C(C)=O)CC12CCN(Cc1ccccc1C(F)(F)F)CC2 (configuration not stated)	-24%
SMILES	Pf Dd2 inh
CC(C)CCN1CC[C@@H]2OCC(=O)N(Cc3c[nH]c4ccccc34)[C@H]2CC1	i
Cn1cnc(S(=O)(=O)NCC2Cn3cccc3CN2Cc2ccccc2)c1 (configuration not stated)	-16%
CCOC(=O)c1cnc2cc(Cl)c(OC)cc2c1Nc1ccc(Br)cc1C	8%
CN(C)CCN1CC2(CCCN(C(=O)CCc3cc(=O)[nH]o3)C2)CCC1=O (configuration not stated)	-20%
O=C(Nc1cc(Cl)ccc1O)c1cc2nc(-c3ccc4c(c3)OCO4)cc(C(F)(F)F)n2n1	1.6µM*
COCc1nc(NCCc2nc(-c3ccccn3)no2)c2cnn(C)c2n1	-7%
COc1cccc(CNC(=O)[C@@H]2C[C@@H](O)CN2C2CCN(C(=O)c3ccnn3C)CC2)c1	i
COCCNC(=O)C[C@@H]1C[C@@H](C(C)C)[C@H](CNC(=O)C2CC2)C=C1C	8.9µM*
O=C(Cn1ncc2c3ccccc3n(Cc3ccccc3F)c2c1=O)NCCc1ccc(Cl)cc1	23%
Cc1ccc2c(=O)cc(C(=O)Nc3ccc(S(=O)(=O)N4CCCC(C)C4)cc3)oc2c1C (configuration not stated)	36%
COCCc1nncn1C1CCN(S(=O)(=O)c2cccc(F)c2)CC1	-4%
Cc1ccc(C(=O)NC2CCN(c3ccc(=O)n(C)n3)CC2)cn1	i
CC1=C[C@@H](CN2CCOCC2)[C@H](C(C)C)C[C@H]1Cc1nnc(-c2ccncc2)o1	-12%[44.1 µM]
C[C@H]1[C@@H]2[C@H]3OC(=O)[C@@H](C)[C@@H]3CC[C@@]2(C)CC[C@@H]1NC(=O)CC(C)(C)C	1.3µM*
O=C(c1ccccc1)N1CC2(Cc3ccccc3NC2=O)C1	0%[44.1 µM]
Cc1cccc(NC(=O)N2CCC(CC(=O)NCc3ccccc3)C2)c1C (configuration not stated)	-13%
COC[C@@H]1[C@H](NC(=O)c2cnc(-c3cccnc3)nc2C)[C@@H]2CCO[C@H]12	-5%
CC(=O)N1CCC(N2CCC[C@H]2c2nc(-c3ccc(-n4ccnc4)nc3)no2)CC1	-21%[44.1 µM]
CCOc1ccc(NCc2cccn2-c2nnc(N3CCC(C(=O)NCCc4ccc(OC)c(OC)c4)CC3)s2)cc1	7.1µM*
COCCCn1c(C(C)NC(=O)OCc2ccccc2)nc2cccnc21 (configuration not stated)	2%
